# The list is not random: actives were taken first. Their share in the collection is about 12%.
# Sfp PPTase inh: Sfp phosphopantetheinyl transferase inhibition. Q9F4F7. Biochemical Sfp PPTase activity, qHTS. Potency, µM, for the others: largest response in the series, negative = inhibition, usual class: inhibitors. 310,000 compounds, 3.5% hits. AID 1490;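 further: the enzyme is Sfp with the accession as filed and its product quenches rhodamine fluorescence; 0% = enzyme reaction without inhibitor and -100% = no enzyme wells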
#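 With Hepes-Na pH 7.6 buffer containing 10 mM MgCl2, Sfp (15 nM) modified BHQ-2-YbbR (12.5 uM) using rhodamine-CoA (5 uM). Two reads 30 minutes apart at 525/598 nm yielded each well's rate.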
# JMJD2A Tudor inh: inhibitors of human JMJD2A Tudor domain; O75164; 390,000 compounds, 4.4% hits; AlphaScreen JMJD2A-Tudor / H3K4me3 peptide binding; Potency, µM (doses to about 114 µM), inactives show at the highest dose activity change, negative = inhibition, most hits filed as inhibitors; AID 504339; further: on the % scale 0 is the no-effect control and ±100 the full control effect; nearly all actives have a fitted effect of over 50% in size
# HP1b binding inh: HP1-beta chromodomain-methylated histone interaction inhibition; AlphaScreen HP1-beta / biotin-H3K9me3 peptide binding; P83916; Potency, µM (top dose mostly 114 µM), inactives show top-dose activity change, negative = inhibition, actives largely listed as inhibitors; 390,000 compounds, 0.56% hits; further: nearly all actives have a fitted effect of over 70% in size
#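 HP1-beta protein (50 nM final) preincubated 30 min at room temperature with biotinylated H3(1-18)K9me3 peptide (50 nM) in PBS pH 7.4, 0.01% Tween-20, then compound added for 30 min. AlphaScreen streptavidin donor/nickel chelate acceptor beads (10 ug/mL final), 30 min dark, luminescence read.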
# BAZ2B inh: BAZ2B (human) inhibition; AlphaScreen BAZ2B-H3K14Ac peptide displacement; Q9UIF8; Potency, µM (top dose mostly 114 µM), for inactives: at the top dose activity change, negative = inhibition, usual class: inhibitors; 360,000 compounds, 4.4% hits; further: on the % scale 0 is the no-effect control and ±100 the full control effect; nearly all actives have a fitted effect of over 60% in size
#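 Multi-concentration screen (max 110 uM) measuring displacement of acetylated histone H3 peptide from BAZ2B by AlphaScreen, using 50 nM protein, 50 nM peptide and 10 ug/mL streptavidin donor plus Ni-chelate acceptor beads.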
# G9a block: inhibitors of human histone lysine methyltransferase G9a | Q96KQ7 | G9a H3K9 monomethylation, AlphaScreen, 2 h | Potency, µM (top dose mostly 102 µM), without a hit: at the highest dose activity, negative = inhibition, most hits filed as inhibitors | 350,000 compounds, 8.8% hits | AID 504332; further: on the % scale 0 is the no-effect control and ±100 the full control effect; nearly all actives have a fitted effect of over 75% in size
#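 Chemiluminescent proximity detection of H3K9 monomethylation, read after 10 min bead incubation in the dark. Reaction: 20 nM G9a, 500 nM biotin-H3K9 peptide, 20 uM SAM cofactor, 2 h, room temperature, following 15 min enzyme-compound preincubation.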
# L3MBTL1 block: inhibitors of human L3MBTL1. 230,000 compounds, 0.66% hits. Potency, µM (top dose mostly 57.1 µM), for the others: at the highest dose activity, negative = inhibition, hits mostly inhibitors. Q9Y468. AID 485360. AlphaScreen L3MBTL1–H3K9me1 peptide binding; further: on the % scale 0 is the no-effect control and ±100 the full control effect; nearly all actives have a fitted effect of over 60% in size
#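 L3MBTL1 50 nM + b-AHA-H3(1-15)K9me1 75 nM, 30 min RT; compound added, 30 min RT; streptavidin donor/Ni-chelate acceptor beads 10 ug/mL each final, 30 min RT dark; AlphaScreen read.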
# The depositor's hits bear a star; ? = inconclusive; . = not tested or not shown; ! = not active in a repeat; [ ] = dose if it differs, or a comment. The call rests on the fitted dose curve; in most records, active means well fitted curve in the direction sought with a large enough effect; inconclusive means small, poorly fitted or top-dose-only effect, or another doubt; inactive means no such curve, though single readings can be large; an effect the other way counts as inactive or inconclusive. Potency means the concentration at half of the fitted maximal effect.
SMILES,Sfp PPTase inh,JMJD2A Tudor inh,HP1b binding inh,BAZ2B inh,G9a block,L3MBTL1 block
Cc1cccc(C(=O)OCC(=O)NC(=O)c2ccccc2)c1O,.,-5%,14%,79µM*,-1%[0.501 µM],39%
Cc1ccc(C(=O)N2NC(c3ccccc3F)C3C(=O)N(c4cccc(C)c4)C(=O)C32)cc1 (configuration not stated),11%,-16%,39%,-30%,?,-12%
c1ccc(CSc2nnc(-c3cccs3)n2Cc2ccco2)cc1,0%,-23%,20%,-29%,?,1%
CCCc1[nH]n(-c2ccc([N+](=O)[O-])cc2)c(=O)c1C=NCCN1CCNCC1,4%,.,.,-4%,-42%,9%
CCc1nnc(NS(=O)(=O)c2ccc(NC(=S)NC(=O)/C=C/c3ccc(F)cc3)cc2)s1,11%,56µM*,?,50µM*,89µM*,-14%
CCOC(=O)C1=C(N)Oc2cc(O)ccc2C1c1ccc([N+](=O)[O-])cc1 (configuration not stated),25µM*,50µM*,-19%,?,40µM*,-8%
O=C(O)CCc1ccc(-c2ccccc2)n1CC(=O)O,-16%,?,9%,-19%,?,-13%
O=C(CN1CCCCC1)Nc1ccc(NC(=O)c2ccccc2Cl)cc1Cl,2%,-19%,7%,-5%,10µM*,6%
COc1cc(-c2noc(-c3cccc(Cl)c3)n2)cc(OC)c1OC,-9%,2%,31%,33%,27%[59 µM],-9%[11.4 µM]
Cc1cc(OCC(=O)Nc2ccc(N3CCCC3)cc2)cc(C)c1Cl,-29%,?,-13%,?,-20%[12.7 µM],.
CCOC(=O)c1[nH]c(C)c(C(=O)NCc2cccnc2)c1C,-1%,-16%,50%,13%,35µM*,.
O=C(c1cccc(Cl)c1)N1CCN(C2CCCCCC2)CC1,-9%,7.9µM*,25µM*,45µM*,20µM*,-5%
CC(C)(C)c1cc(C(c2cccnc2)N2CCN(CCO)CC2)cc(C(C)(C)C)c1O (configuration not stated),20µM*,32µM*,?,50µM*,10µM*,.
Cc1c([N+](=O)[O-])cc(C(=O)Oc2ccc(Br)cc2C(=S)N2CCCCC2)cc1[N+](=O)[O-],2%,?,-28%,?,8.9µM*,.
CC1=C(C(=O)Nc2ccc(C)cc2C)C(c2ccc([N+](=O)[O-])cc2)n2ncc(C(=O)Nc3ccc(F)cc3)c2N1 (configuration not stated),.,-13%,2%,2%[57.1 µM],-29%[59 µM],.
CC(=O)C1=C(O)C(=O)N(c2ccc(Br)cn2)C1c1cccc([N+](=O)[O-])c1 (configuration not stated),5%,-20%,5%,-19%,17%[2.33 µM],.
CCCN(CCC)C(=O)Cn1nnc2sc(-c3ccccc3)cc2c1=O,.,-29%,-4%,?,13µM*,.
CC(=O)NNC(=O)c1sc(=S)n2c1[nH]c(=O)c1sccc12,18µM*,79µM*,?,-23%,13µM*,6%
COc1ccccc1NC(=O)C(OC(=O)CNC(=O)c1ccccc1)c1ccccc1 (configuration not stated),.,-19%,.,.,.,.
CN1CCOc2ccc(S(=O)(=O)N3CCN(S(=O)(=O)c4c(F)cccc4F)CC3)cc21,.,-14%,.,13%,8%[12.7 µM],9%
CCN(CC)CCN1C(=O)C(=O)/C(=C(/O)c2c(C)[nH]c(C(=O)OC)c2C)C1c1ccccc1 (configuration not stated),17%,-18%,18%,1%,8%[12.7 µM],10%
O=C1CC2CCCN2C=C1I (configuration not stated),.,18µM*,23%,.,.,4%
CSc1nc(-c2ccco2)nn1S(=O)(=O)c1ccccc1,?,.,.,?,20µM*,9%[11.4 µM]
CCC1CCCCN1CCCNC(=O)c1ccc2c(c1)sc1nc(-c3ccc(F)cc3)cn12 (configuration not stated),.,-19%,27%,3%,13%[59 µM],.
CCOC(=O)c1sc(NC(=O)CN2CCN(c3ccc(OC)cc3)CC2)nc1C,4%,56µM*,?,35µM*,40µM*,-13%
C=CCN(C(=O)Cc1cccs1)c1nc(-c2ccc(S(C)(=O)=O)cc2)cs1,-4%,-30%,-4%,-17%,71µM*,.
Cc1cccc(-c2nc3scc(CCNS(=O)(=O)c4ccc(F)cc4C)n3n2)c1,.,-16%,33%,1%,-21%[59 µM],.

# High-throughput results: PubChem, National Center for Advancing Translational Sciences (NCATS)
